Measurements reported in PubChem BioAssay (NCATS).
Unmarked numbers belong to inactive results. The call rests on the fitted dose curve; in most records, active means well fitted inhibition curve with a large enough effect; inconclusive means small, poorly fitted or top-dose-only effect; inactive means flat fitted curve, though single readings scatter.

system: Nanoluciferase (engineered Oplophorus gracilirostris luciferase); assay: Primary Nanoluciferase (NLuc) qHTS assay for identification of artifact compounds. (AID 1845222); details: NLuc-conditioned medium, Nano-Glo luminescence, 5 min; series mostly up to 54.1 µM; activity, negative = inhibition: at the top concentration;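 further: 0% = DMSO and -100% = no enzyme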
Method in brief: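 Luminescence read-out of secreted NLuc in S16 cell conditioned medium (1:55); compounds tested with 15 min RT preincubation, then Nano-Glo substrate 1:100, 5 min. % inhibition vs no-enzyme and DMSO controls, 4-parameter Hill fit.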

Point of comparison: `C=C1CCC2[C@@](C)(C(=O)O)CCC[C@@]2(C)[C@@H]1CCc1ccoc1` (some centres not stated), “activity, negative = inhibition” value -3.6%. Against it:
- Cc1cc(C)c2nc(-c3ccccn3)cc(C(=O)Nc3ccc(S(=O)(=O)Nc4onc(C)c4C)cc3)c2c1 — lower, -15.4%
- COc1ccc(N2CCN(CCCNC(=O)Cn3c(=O)c4cccn4c4c(C)ccnc43)CC2)cc1 — higher, 1.77%
- C=C[C@H]1[C@H](O[C@@H]2O[C@H](CO)[C@@H](O)[C@H](O)[C@H]2O)OC=C(C(=O)OC)[C@H]1CCO — higher, 2.37%
- C=C(CCO[C@@H]1O[C@H](CO)[C@@H](O)[C@H](O)[C@H]1O)C(=O)O — higher, 0%
- CC1(C)C[C@H](O)C[C@@]2(C)[C@H]1[C@H](O)C=C1COC(=O)[C@@]12O — lower, -5.84%
- CC(=O)c1c(C)cccc1O[C@@H]1O[C@H](CO)[C@@H](O)[C@H](O)[C@H]1O — higher, -0.77%
- CC1CC(=O)C2C(O)(C1)CC(O)C13OC1c1c(O)cccc1C(=O)C23O (configuration not stated) — higher, -3.03%

Point of comparison: `CC(O)/C=C/C1(O)C(C)C(O)C(O[C@@H]2O[C@H](CO)[C@@H](O)[C@H](O)[C@H]2O)CC1(C)C` (some centres not stated), “activity, negative = inhibition” value -2.09% [at 25.7 µM]. Against it:
- C=C[C@@](C)(CCC=C(C)C)O[C@@H]1O[C@H](CO[C@@H]2OC[C@H](O)[C@H](O)[C@H]2O)[C@@H](O)[C@H](O)[C@H]1O — higher, 2.79% [at 25.7 µM]
- C[C@]12CCC[C@](C)(C(=O)O)C1[C@@H](O)[C@@H](O)C13CC(CCC12)C(CO)(O[C@@H]1O[C@H](CO)[C@@H](O)[C@H](O)[C@H]1O)C3 (some centres not stated) — higher, -1.49% [at 25.7 µM]
- CC1=C(C(=O)OC2OC(COC3OC(CO)C(O)C(O)C3O)C(O)C(O)C2O)C(C)(C)CCC1 (configuration not stated) — higher, 2.9% [at 25.7 µM]
